Source: the supplement of paper PMC6411743
± gives the standard deviation of the averaged measurements. Of roughly 6,200 targets only a part is listed; those with the largest changes were picked by preference.

Compound: Nc1ncnc2c1ncn2[C@@H]1O[C@H](COP(=O)(O)OP(=O)(O)NP(=O)(O)O)[C@@H](O)[C@H]1O [adenylyl imidodiphosphate]
Assay: NP40-soluble protein abundance relative to vehicle (solubility fold change) (ratio); higher = more soluble protein in presence of AMP-PNP
Method in brief: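 Values are fold changes against the detergent-processed vehicle, based on vsn-normalised intensities. Jurkat crude lysate was treated at eight concentrations from 0.1 to 10 mM (10 min at room temperature, then 3 min at 37 °C), solubilised with 0.8% NP40 and benzonase, ultracentrifuged and analysed by TMT-labelled LC-MS/MS over three independent experiments.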

Sequence of UniProt Q9UBI9 (Q9UBI9 whole entry): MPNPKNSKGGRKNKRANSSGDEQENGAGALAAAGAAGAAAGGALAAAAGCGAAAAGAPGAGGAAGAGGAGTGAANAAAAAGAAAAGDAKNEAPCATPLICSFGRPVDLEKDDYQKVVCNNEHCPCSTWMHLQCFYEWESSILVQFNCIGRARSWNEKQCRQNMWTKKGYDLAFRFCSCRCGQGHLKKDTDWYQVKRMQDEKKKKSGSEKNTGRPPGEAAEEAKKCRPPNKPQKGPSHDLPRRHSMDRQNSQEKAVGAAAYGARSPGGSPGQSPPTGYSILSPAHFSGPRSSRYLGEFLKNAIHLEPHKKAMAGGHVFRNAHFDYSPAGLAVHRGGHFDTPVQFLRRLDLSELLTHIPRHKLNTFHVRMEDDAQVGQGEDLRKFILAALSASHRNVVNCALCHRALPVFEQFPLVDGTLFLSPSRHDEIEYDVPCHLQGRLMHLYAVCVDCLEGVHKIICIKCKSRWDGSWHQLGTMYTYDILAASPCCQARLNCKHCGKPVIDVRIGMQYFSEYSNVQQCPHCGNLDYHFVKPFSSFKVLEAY
Sequence of UniProt Q9ULV4 (Q9ULV4 whole entry): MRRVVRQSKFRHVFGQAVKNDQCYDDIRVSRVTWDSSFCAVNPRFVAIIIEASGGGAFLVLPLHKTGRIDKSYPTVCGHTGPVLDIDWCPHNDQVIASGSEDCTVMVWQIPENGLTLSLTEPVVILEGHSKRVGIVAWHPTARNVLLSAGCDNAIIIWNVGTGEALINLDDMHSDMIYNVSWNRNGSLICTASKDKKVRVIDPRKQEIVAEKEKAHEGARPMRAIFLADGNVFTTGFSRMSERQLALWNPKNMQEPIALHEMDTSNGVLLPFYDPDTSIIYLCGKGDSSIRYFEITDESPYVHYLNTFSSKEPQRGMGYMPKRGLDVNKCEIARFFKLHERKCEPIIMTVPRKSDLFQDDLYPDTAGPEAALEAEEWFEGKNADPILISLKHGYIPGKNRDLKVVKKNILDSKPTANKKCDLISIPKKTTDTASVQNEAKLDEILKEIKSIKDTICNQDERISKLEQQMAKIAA
Sequence of UniProt Q9Y5B9 (Q9Y5B9 whole entry): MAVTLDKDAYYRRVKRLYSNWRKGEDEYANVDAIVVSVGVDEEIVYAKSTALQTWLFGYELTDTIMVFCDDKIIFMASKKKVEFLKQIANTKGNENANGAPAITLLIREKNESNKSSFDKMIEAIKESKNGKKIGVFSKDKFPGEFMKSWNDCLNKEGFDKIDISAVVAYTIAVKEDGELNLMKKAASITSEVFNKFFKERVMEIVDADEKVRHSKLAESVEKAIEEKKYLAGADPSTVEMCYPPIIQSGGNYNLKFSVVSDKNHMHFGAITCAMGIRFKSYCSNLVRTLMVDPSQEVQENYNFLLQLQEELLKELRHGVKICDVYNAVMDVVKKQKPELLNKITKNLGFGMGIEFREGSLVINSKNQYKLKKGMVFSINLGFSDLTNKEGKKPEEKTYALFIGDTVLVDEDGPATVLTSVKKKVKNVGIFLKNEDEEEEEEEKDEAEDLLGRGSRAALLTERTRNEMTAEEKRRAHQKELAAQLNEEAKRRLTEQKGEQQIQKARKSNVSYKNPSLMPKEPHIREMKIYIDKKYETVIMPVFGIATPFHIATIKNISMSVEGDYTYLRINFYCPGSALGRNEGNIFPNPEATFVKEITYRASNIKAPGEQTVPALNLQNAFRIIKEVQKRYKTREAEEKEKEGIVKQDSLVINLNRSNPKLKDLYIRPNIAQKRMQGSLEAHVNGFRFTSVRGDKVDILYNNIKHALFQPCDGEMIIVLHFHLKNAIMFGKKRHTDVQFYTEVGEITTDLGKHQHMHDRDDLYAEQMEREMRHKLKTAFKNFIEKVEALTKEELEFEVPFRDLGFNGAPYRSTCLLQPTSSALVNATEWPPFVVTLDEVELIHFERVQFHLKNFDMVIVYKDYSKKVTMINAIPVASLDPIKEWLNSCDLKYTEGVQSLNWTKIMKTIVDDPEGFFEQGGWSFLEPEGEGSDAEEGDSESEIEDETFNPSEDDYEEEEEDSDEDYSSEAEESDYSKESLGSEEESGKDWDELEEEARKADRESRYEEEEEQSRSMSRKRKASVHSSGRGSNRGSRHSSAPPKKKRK
Sequence of UniProt Q9Y462 (Q9Y462 whole entry): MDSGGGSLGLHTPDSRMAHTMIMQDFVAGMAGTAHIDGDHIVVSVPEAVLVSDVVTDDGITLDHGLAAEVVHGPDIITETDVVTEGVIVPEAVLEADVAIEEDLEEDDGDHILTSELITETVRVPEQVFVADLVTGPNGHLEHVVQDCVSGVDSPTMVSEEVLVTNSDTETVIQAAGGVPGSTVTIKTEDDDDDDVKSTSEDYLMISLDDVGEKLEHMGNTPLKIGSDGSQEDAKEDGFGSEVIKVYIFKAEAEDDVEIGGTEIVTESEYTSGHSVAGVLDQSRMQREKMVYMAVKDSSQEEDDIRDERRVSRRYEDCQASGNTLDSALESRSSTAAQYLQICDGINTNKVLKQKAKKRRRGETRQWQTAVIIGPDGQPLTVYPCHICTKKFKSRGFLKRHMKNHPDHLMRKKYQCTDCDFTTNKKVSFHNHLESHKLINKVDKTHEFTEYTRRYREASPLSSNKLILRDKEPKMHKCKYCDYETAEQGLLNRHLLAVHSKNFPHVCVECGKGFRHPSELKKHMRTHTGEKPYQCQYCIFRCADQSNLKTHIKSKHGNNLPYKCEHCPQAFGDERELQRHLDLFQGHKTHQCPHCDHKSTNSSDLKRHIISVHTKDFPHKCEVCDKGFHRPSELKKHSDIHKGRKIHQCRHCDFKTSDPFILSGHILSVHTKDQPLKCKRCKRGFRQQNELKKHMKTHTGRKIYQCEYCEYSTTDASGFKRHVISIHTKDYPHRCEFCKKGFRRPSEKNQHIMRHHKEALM
Sequence of UniProt Q9BPZ3 (Q9BPZ3 whole entry, one chain of several): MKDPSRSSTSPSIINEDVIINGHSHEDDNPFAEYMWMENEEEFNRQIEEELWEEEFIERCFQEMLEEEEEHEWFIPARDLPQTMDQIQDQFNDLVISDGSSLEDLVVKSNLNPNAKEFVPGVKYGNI
Sequence of UniProt Q96T23 (Q96T23 whole entry): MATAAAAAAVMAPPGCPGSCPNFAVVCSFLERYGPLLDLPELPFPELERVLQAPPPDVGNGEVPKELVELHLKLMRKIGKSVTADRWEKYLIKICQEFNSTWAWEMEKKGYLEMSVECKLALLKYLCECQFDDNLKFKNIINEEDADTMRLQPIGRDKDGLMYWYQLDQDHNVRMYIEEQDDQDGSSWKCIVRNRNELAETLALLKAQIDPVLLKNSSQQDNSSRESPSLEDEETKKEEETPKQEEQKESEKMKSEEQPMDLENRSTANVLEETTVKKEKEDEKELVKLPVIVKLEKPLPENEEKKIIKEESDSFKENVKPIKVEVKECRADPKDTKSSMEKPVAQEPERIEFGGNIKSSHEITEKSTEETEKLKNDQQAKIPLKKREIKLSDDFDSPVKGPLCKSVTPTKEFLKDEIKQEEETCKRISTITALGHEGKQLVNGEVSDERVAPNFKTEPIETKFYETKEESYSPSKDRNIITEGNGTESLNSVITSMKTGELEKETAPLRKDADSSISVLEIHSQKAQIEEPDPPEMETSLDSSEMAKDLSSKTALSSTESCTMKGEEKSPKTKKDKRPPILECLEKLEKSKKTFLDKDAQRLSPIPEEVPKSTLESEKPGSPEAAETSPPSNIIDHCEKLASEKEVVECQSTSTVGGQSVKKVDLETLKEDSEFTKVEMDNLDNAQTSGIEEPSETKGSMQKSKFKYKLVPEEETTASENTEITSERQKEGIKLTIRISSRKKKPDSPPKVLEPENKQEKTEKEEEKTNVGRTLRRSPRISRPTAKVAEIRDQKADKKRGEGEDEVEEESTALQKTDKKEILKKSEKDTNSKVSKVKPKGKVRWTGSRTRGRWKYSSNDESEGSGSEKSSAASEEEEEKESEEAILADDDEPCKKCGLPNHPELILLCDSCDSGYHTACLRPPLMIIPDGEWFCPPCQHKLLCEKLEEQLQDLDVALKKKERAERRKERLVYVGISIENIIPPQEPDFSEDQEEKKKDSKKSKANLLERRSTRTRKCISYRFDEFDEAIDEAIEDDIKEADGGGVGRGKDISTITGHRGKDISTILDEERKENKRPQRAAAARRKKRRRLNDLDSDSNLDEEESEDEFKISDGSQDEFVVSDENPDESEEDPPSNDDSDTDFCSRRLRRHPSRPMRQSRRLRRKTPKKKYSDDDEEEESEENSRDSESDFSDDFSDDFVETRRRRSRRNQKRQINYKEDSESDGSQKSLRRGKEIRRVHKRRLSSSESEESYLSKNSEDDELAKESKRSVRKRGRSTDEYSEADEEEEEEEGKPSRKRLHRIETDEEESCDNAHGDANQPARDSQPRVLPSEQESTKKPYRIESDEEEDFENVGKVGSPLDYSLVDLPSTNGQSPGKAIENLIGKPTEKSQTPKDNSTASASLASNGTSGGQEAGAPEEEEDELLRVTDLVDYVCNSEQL
Sequence of UniProt Q9BWD1 (Q9BWD1 whole entry): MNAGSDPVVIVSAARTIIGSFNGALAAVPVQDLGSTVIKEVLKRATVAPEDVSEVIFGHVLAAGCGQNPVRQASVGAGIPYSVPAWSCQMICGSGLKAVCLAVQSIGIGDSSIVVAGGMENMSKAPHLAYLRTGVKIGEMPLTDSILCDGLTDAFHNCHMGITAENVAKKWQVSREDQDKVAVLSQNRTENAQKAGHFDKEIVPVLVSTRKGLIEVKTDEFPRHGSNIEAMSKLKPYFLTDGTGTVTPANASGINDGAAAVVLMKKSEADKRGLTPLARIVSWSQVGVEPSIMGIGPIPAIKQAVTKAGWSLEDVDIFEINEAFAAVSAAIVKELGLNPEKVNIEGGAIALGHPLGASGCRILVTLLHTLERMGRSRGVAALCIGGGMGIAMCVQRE
Sequence of UniProt Q9GZY4 (Q9GZY4 whole entry): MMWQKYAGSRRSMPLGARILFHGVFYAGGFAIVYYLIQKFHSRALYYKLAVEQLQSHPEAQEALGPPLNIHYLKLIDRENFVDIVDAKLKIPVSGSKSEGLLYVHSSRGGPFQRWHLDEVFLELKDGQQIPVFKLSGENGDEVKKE

Target	NP40-soluble protein abundance (concentration: 1mM)	NP40-soluble protein abundance (concentration: 2mM)	NP40-soluble protein abundance (concentration: 4mM)	NP40-soluble protein abundance (concentration: 6mM)	NP40-soluble protein abundance (concentration: 8mM)	NP40-soluble protein abundance (concentration: 10mM)
NIPSNAP1 (UniProt Q9BPW8)	0.94 ± 0.05	0.873 ± 0.075	0.943 ± 0.028	0.954 ± 0.08	1.02 ± 0.036	0.948 ± 0.021
UniProt Q9H8P0|H0Y9P9	0.933 ± 0.084	0.9132 ± 0.0065	0.948 ± 0.063	0.999 ± 0.14	1.02 ± 0.12	1.05 ± 0.15
UniProt Q9UL63|C9J7E8|Q9UL63-2	0.984 ± 0.065	0.968 ± 0.061	0.994 ± 0.041	0.937 ± 0.085	0.934 ± 0.092	0.922 ± 0.12
UniProt Q9H0W9|Q9H0W9-2	0.99 ± 0.035	0.972 ± 0.036	0.973 ± 0.029	0.974 ± 0.012	0.949 ± 0.043	0.935 ± 0.037
UniProt Q96RP9|Q96RP9-2	0.99 ± 0.021	0.981 ± 0.031	0.989 ± 0.02	0.976 ± 0.01	0.972 ± 0.022	0.949 ± 0.029
THRAP3 (UniProt Q9Y2W1)	1.11 ± 0.014	1.23 ± 0.1	1.2 ± 0.034	1.31 ± 0.044	1.32 ± 0.028	1.41 ± 0.03
UniProt Q99571|Q99571-2|F6SFZ6	0.986 ± 0.019	0.959 ± 0.019	0.971 ± 0.019	1.014 ± 0.0026	1.012 ± 0.0075	1.01 ± 0.039
MRPL9 (UniProt Q9BYD2)	1.04 ± 0.13	0.967 ± 0.13	1.03 ± 0.075	0.982 ± 0.09	1.01 ± 0.072	0.972 ± 0.15
UniProt Q9Y5V3|Q9Y5V3-2	1 ± 0.08	1 ± 0.059	0.937 ± 0.08	0.869 ± 0.077	0.81 ± 0.027	0.858 ± 0.048
UniProt Q9NXR1|Q9NXR1-2|X5DR54	0.994 ± 0.029	1.07 ± 0.041	1.01 ± 0.025	0.978 ± 0.019	0.985 ± 0.026	0.9852 ± 0.0096
UniProt Q9Y2Y0|Q9Y2Y0-2	0.982 ± 0.014	0.972 ± 0.026	0.989 ± 0.036	0.988 ± 0.049	0.975 ± 0.032	0.953 ± 0.015
CCDC86 (UniProt Q9H6F5)	1.12 ± 0.025	1.17 ± 0.096	1.2 ± 0.017	1.25 ± 0.05	1.31 ± 0.084	1.4 ± 0.13
UniProt Q9GZY4	0.995 ± 0.024	0.939 ± 0.041	1.01 ± 0.022	0.977 ± 0.015	0.9936 ± 0.0057	1.01 ± 0.051
ZNF48 (UniProt Q96MX3)	1.015 ± 0.0097	1.062 ± 0.0052	1.05 ± 0.033	1.06 ± 0.028	1.06 ± 0.017	1.12 ± 0.059
UniProt Q9NYU2|Q9NYU2-2	0.9826 ± 0.0098	0.9 ± 0.12	0.955 ± 0.034	0.917 ± 0.031	0.936 ± 0.04	0.895 ± 0.036
UniProt Q9Y2S0|Q9Y2S0-2|A0A0R4J2F3	1.03 ± 0.024	1.06 ± 0.053	1.08 ± 0.062	1.02 ± 0.018	1.03 ± 0.041	1.07 ± 0.036
UniProt Q9P0J0|Q9P0J0-2	0.912 ± 0.015	0.851 ± 0.095	0.89 ± 0.021	0.856 ± 0.017	0.877 ± 0.037	0.792 ± 0.047
CPSF2 (UniProt Q9P2I0)	1.01 ± 0.016	1 ± 0.053	1.03 ± 0.027	1.03 ± 0.061	1.05 ± 0.035	1.07 ± 0.055
UniProt Q9Y462|Q9Y462-3	1 ± 0.032	1.02 ± 0.037	1.012 ± 0.0034	1.01 ± 0.036	1.024 ± 0.0028	1.02 ± 0.013
UTP11 (UniProt Q9Y3A2)	1.02 ± 0.026	1.04 ± 0.037	1.03 ± 0.025	1.05 ± 0.026	1.05 ± 0.018	1.08 ± 0.018

Target	NP40-soluble protein abundance (concentration: 1mM)	NP40-soluble protein abundance (concentration: 2mM)	NP40-soluble protein abundance (concentration: 4mM)	NP40-soluble protein abundance (concentration: 6mM)	NP40-soluble protein abundance (concentration: 8mM)	NP40-soluble protein abundance (concentration: 10mM)
SUPT16H (UniProt Q9Y5B9)	1.03 ± 0.016	1.01 ± 0.023	1.1 ± 0.049	1.24 ± 0.053	1.33 ± 0.055	1.46 ± 0.12
UniProt Q9H0S4|Q9H0S4-2	0.994 ± 0.061	0.981 ± 0.022	1.11 ± 0.089	1.25 ± 0.12	1.39 ± 0.13	1.46 ± 0.14
TPX2 (UniProt Q9ULW0)	1.09 ± 0.013	1.2 ± 0.077	1.23 ± 0.066	1.27 ± 0.049	1.32 ± 0.072	1.39 ± 0.049
LRRC45 (UniProt Q96CN5)	0.977 ± 0.065	0.919 ± 0.029	0.969 ± 0.022	0.97 ± 0.015	1 ± 0.032	0.956 ± 0.03
UniProt Q96L91|Q96L91-2|Q96L91-3|Q96L91-5	1.03 ± 0.036	1.09 ± 0.038	1.05 ± 0.028	1.05 ± 0.061	1.03 ± 0.057	1.1 ± 0.084
C9orf78 (UniProt Q9NZ63)	0.999 ± 0.047	1.03 ± 0.038	0.982 ± 0.055	0.971 ± 0.036	0.966 ± 0.034	0.939 ± 0.078
UniProt Q9P1W8|Q9P1W8-2	0.9928 ± 0.0047	1.04 ± 0.041	1.02 ± 0.018	1.0109 ± 0.00039	1.0171 ± 0.00063	1.024 ± 0.0042
UniProt Q96P48|Q96P48-3	0.968 ± 0.022	0.896 ± 0.14	0.983 ± 0.07	0.903 ± 0.059	0.955 ± 0.066	0.882 ± 0.062
CBX8 (UniProt Q9HC52)	1.08 ± 0.015	1.1 ± 0.04	1.13 ± 0.018	1.23 ± 0.028	1.33 ± 0.062	1.39 ± 0.044
UniProt Q9UBK8|Q9UBK8-2	0.928 ± 0.02	0.881 ± 0.038	0.916 ± 0.041	0.971 ± 0.031	0.94 ± 0.051	0.964 ± 0.049
NCOA5 (UniProt Q9HCD5)	1.09 ± 0.062	1.18 ± 0.039	1.37 ± 0.081	1.73 ± 0.1	1.89 ± 0.14	2.17 ± 0.35
BCS1L (UniProt Q9Y276)	0.966 ± 0.021	0.874 ± 0.11	0.996 ± 0.024	0.955 ± 0.035	0.982 ± 0.024	0.937 ± 0.035
MOV10 (UniProt Q9HCE1)	0.952 ± 0.027	0.867 ± 0.15	0.932 ± 0.09	0.938 ± 0.032	0.944 ± 0.08	0.889 ± 0.12
XPO7 (UniProt Q9UIA9)	0.973 ± 0.036	0.932 ± 0.035	0.96 ± 0.019	0.958 ± 0.037	0.966 ± 0.015	0.939 ± 0.03
UniProt Q9NYF8|Q9NYF8-2|Q9NYF8-3|E9PK91	1.1 ± 0.018	1.19 ± 0.08	1.19 ± 0.033	1.29 ± 0.1	1.31 ± 0.11	1.43 ± 0.12
SORT1 (UniProt Q99523)	0.99 ± 0.034	1.05 ± 0.089	0.995 ± 0.063	1.03 ± 0.055	1.03 ± 0.036	1.03 ± 0.047
ZNF512B (UniProt Q96KM6)	1.01 ± 0.017	1.09 ± 0.06	1.1 ± 0.061	1.13 ± 0.044	1.16 ± 0.05	1.17 ± 0.064
UniProt Q9Y520|Q9Y520-5|Q9Y520-7|E7EPN9|Q9Y520-4	1.1 ± 0.013	1.2 ± 0.092	1.2 ± 0.05	1.25 ± 0.12	1.29 ± 0.14	1.41 ± 0.17
UniProt Q9NPG3|Q9NPG3-2	1.01 ± 0.013	1.05 ± 0.037	1.07 ± 0.021	1.06 ± 0.034	1.06 ± 0.022	1.09 ± 0.067
GRWD1 (UniProt Q9BQ67)	1.09 ± 0.064	1.01 ± 0.089	1.11 ± 0.068	1.05 ± 0.043	1.11 ± 0.073	1.04 ± 0.045

Target	NP40-soluble protein abundance (concentration: 1mM)	NP40-soluble protein abundance (concentration: 2mM)	NP40-soluble protein abundance (concentration: 4mM)	NP40-soluble protein abundance (concentration: 6mM)	NP40-soluble protein abundance (concentration: 8mM)	NP40-soluble protein abundance (concentration: 10mM)
UniProt Q9ULV4|Q9ULV4-2|Q9ULV4-3	1.07 ± 0.04	1.11 ± 0.056	1.12 ± 0.026	1.26 ± 0.015	1.33 ± 0.018	1.39 ± 0.037
SMARCD1 (UniProt Q96GM5)	1.01 ± 0.085	0.97 ± 0.12	1.03 ± 0.11	1.01 ± 0.12	1.03 ± 0.12	1.01 ± 0.12
UniProt Q9BRT2|V5IRT4	1.03 ± 0.022	1.13 ± 0.11	1.03 ± 0.016	1.0141 ± 0.00091	1.025 ± 0.0039	1.011 ± 0.0053
UniProt Q9BPZ3|D6R9Y1	0.981 ± 0.02	1.01 ± 0.044	0.945 ± 0.028	0.966 ± 0.051	0.929 ± 0.014	0.9085 ± 0.0067
UniProt Q96RL7|Q96RL7-2|Q96RL7-3|Q96RL7-4	0.982 ± 0.039	0.918 ± 0.098	0.969 ± 0.012	0.916 ± 0.024	0.949 ± 0.022	0.8993 ± 0.0069
UniProt Q9BRG1|K7EKV4	1.04 ± 0.028	0.957 ± 0.094	1.02 ± 0.063	0.931 ± 0.043	0.982 ± 0.071	0.942 ± 0.099
ACAT2 (UniProt Q9BWD1)	0.987 ± 0.021	0.996 ± 0.038	0.931 ± 0.021	0.967 ± 0.017	0.951 ± 0.021	0.92 ± 0.02
RAB39B (UniProt Q96DA2)	1 ± 0.025	0.934 ± 0.066	0.996 ± 0.019	0.9868 ± 0.0097	0.986 ± 0.015	0.954 ± 0.041
PUS3 (UniProt Q9BZE2)	1.01 ± 0.013	0.997 ± 0.0053	1 ± 0.026	1.03 ± 0.054	0.978 ± 0.032	0.974 ± 0.019
NOB1 (UniProt Q9ULX3)	0.972 ± 0.013	0.956 ± 0.027	0.984 ± 0.042	0.966 ± 0.023	1 ± 0.043	1 ± 0.047
RBM27 (UniProt Q9P2N5)	1.04 ± 0.021	1.15 ± 0.062	1.13 ± 0.05	1.24 ± 0.12	1.25 ± 0.11	1.34 ± 0.16
UniProt Q9NPB8|H0Y565	1.01 ± 0.017	1.05 ± 0.034	1.02 ± 0.015	0.999 ± 0.033	0.9977 ± 0.0075	1.02 ± 0.019
UniProt Q9H2H8|B8ZZ77|Q9H2H8-2	1.04 ± 0.038	1.04 ± 0.032	1.04 ± 0.017	0.998 ± 0.031	1.02 ± 0.018	1.03 ± 0.038
UniProt Q9BZL4-4|Q9BZL4	1 ± 0.033	1.04 ± 0.036	1.01 ± 0.047	0.997 ± 0.023	0.978 ± 0.017	0.999 ± 0.015
UniProt Q96T23|Q96T23-2	1.07 ± 0.026	1.21 ± 0.11	1.32 ± 0.061	1.53 ± 0.18	1.67 ± 0.21	1.93 ± 0.25
PARP12 (UniProt Q9H0J9)	0.982 ± 0.046	0.946 ± 0.042	1.01 ± 0.022	0.991 ± 0.015	1.04 ± 0.029	1.01 ± 0.023
MECR (UniProt Q9BV79)	1.04 ± 0.021	1.21 ± 0.051	1.07 ± 0.011	1.04 ± 0.024	1.048 ± 0.0045	1.05 ± 0.03
DYNLRB1 (UniProt Q9NP97)	0.996 ± 0.011	1.04 ± 0.054	0.977 ± 0.03	1.01 ± 0.018	0.9949 ± 0.0057	1.01 ± 0.02
HECA (UniProt Q9UBI9)	0.969 ± 0.029	1 ± 0.017	1.02 ± 0.049	1.034 ± 0.0078	1.06 ± 0.046	1.04 ± 0.024
DDX21 (UniProt Q9NR30)	1.21 ± 0.11	1.25 ± 0.13	1.39 ± 0.23	1.55 ± 0.31	1.66 ± 0.38	1.78 ± 0.4
